Measured values taken from the supplement of paper PMC6411743.
± gives the standard deviation of the averaged measurements. Targets with the largest changes are over-represented here; the source holds about 6,500 in all.

Compound: Nc1ncnc2c1ncn2[C@@H]1O[C@H](COP(=O)(O)OP(=O)(O)OP(=O)(O)O)[C@@H](O)[C@H]1O [adenosine triphosphate]
Experiment: NP40-soluble protein abundance relative to vehicle (solubility fold change) (ratio); higher = more soluble protein in presence of ATP
Summary of the method: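 Jurkat crude lysate (Dounce-homogenised) was treated with eight concentrations from 0.1 to 10 mM for 10 min at room temperature, then 3 min at 37 °C. It was solubilised with 0.8% NP40 and benzonase (60 min, 4 °C) and ultracentrifuged, and the supernatant was TMT-labelled for LC-MS/MS. Intensities were vsn-normalised, and the value is the fold change against the NP40-processed vehicle per replicate, from three independent experiments.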

Sequence of UniProt Q9NQG5 (Q9NQG5 whole entry): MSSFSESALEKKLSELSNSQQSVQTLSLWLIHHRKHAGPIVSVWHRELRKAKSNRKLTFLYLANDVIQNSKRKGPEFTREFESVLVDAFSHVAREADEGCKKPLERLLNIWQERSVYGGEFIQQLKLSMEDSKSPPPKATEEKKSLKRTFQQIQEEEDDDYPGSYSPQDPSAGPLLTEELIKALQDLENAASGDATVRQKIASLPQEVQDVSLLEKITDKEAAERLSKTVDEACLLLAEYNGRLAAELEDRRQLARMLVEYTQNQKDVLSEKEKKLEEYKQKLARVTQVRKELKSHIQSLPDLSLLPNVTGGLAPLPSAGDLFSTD
Sequence of UniProt Q9UEY8 (Q9UEY8 whole entry): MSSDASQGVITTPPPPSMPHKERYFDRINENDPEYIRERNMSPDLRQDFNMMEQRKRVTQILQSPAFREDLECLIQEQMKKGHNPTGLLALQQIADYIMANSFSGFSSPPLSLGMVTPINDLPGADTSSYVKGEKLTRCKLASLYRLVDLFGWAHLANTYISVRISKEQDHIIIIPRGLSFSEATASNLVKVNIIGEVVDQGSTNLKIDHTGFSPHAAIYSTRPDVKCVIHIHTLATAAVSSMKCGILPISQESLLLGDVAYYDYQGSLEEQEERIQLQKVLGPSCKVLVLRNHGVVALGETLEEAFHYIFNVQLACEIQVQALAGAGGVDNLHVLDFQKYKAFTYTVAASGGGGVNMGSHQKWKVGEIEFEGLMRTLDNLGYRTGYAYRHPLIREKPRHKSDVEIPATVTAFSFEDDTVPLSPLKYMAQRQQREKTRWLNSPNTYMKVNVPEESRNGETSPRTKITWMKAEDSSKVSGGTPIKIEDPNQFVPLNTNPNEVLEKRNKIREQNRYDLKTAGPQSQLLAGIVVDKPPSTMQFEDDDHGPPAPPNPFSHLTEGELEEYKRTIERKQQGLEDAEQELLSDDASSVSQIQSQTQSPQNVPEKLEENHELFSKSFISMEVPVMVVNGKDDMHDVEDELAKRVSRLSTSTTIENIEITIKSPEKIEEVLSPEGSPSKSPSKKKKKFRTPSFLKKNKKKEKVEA
Sequence of UniProt Q96DU7 (Q96DU7 whole entry): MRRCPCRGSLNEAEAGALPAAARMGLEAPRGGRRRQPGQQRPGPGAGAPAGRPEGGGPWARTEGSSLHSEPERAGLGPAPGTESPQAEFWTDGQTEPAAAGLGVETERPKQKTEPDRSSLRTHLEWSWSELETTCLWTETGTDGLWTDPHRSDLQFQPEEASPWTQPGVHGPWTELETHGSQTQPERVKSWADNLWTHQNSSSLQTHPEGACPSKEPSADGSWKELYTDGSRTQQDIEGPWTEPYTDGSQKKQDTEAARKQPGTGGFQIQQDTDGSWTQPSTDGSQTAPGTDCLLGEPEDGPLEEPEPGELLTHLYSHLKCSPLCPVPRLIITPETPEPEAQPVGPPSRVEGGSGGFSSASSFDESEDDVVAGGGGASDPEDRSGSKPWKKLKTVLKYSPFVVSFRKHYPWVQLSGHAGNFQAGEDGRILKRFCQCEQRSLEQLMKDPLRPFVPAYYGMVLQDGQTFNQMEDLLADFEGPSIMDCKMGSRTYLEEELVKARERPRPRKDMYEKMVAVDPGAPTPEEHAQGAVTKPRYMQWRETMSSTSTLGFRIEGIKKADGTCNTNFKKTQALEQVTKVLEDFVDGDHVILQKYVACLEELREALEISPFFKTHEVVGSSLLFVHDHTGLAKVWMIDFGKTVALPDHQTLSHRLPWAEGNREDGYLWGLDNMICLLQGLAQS
Sequence of UniProt Q9NR30 (Q9NR30 whole entry): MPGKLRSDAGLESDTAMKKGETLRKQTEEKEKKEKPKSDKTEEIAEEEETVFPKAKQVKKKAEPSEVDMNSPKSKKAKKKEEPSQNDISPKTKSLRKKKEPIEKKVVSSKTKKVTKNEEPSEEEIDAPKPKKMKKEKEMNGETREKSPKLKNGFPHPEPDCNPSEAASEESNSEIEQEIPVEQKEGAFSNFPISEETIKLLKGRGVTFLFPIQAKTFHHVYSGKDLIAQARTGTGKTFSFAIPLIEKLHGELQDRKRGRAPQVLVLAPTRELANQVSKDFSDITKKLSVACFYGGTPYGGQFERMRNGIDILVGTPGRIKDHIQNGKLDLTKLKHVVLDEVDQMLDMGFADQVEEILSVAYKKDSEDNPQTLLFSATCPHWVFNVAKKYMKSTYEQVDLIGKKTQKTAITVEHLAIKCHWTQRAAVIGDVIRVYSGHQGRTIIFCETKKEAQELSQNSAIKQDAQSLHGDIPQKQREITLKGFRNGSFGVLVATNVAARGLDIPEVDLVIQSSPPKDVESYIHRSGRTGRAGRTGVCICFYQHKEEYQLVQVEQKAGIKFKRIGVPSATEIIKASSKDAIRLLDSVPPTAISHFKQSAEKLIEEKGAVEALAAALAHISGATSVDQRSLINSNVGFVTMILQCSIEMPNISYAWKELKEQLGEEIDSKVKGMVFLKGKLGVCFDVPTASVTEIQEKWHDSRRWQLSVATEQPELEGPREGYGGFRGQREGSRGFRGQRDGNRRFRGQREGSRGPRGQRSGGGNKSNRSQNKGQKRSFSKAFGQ
Sequence of UniProt Q9NNW7 (Q9NNW7 whole entry): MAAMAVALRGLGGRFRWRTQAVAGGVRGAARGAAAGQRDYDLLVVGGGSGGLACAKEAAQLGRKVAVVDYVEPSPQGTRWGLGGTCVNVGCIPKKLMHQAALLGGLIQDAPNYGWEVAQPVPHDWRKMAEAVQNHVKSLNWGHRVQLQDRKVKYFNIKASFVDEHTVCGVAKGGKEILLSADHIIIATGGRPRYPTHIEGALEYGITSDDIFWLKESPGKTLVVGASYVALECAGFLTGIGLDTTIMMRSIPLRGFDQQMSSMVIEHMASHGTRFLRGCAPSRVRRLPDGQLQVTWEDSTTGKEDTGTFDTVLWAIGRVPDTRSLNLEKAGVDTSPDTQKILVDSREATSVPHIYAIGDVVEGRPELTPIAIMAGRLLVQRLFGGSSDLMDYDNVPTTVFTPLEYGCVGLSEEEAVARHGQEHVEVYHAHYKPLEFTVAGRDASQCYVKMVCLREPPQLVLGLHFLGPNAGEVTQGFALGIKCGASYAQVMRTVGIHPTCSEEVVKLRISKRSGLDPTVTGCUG
Sequence of UniProt Q9UG63 (Q9UG63 whole entry): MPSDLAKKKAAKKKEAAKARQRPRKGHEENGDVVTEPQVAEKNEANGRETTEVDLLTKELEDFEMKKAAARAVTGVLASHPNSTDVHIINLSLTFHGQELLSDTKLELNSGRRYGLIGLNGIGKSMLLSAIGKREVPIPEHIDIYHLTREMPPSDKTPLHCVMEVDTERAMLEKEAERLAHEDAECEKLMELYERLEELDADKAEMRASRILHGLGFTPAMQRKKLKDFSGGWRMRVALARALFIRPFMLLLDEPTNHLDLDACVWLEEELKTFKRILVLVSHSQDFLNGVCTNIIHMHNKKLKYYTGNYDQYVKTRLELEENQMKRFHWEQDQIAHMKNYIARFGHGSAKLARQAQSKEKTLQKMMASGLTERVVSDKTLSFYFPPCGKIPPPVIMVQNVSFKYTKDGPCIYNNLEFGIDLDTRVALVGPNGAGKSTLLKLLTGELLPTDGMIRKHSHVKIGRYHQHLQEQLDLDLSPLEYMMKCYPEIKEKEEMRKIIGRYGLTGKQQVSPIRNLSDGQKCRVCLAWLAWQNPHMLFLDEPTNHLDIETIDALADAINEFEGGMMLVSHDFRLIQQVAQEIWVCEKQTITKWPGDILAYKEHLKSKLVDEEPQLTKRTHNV
Sequence of UniProt Q9NWB6 (Q9NWB6 whole entry): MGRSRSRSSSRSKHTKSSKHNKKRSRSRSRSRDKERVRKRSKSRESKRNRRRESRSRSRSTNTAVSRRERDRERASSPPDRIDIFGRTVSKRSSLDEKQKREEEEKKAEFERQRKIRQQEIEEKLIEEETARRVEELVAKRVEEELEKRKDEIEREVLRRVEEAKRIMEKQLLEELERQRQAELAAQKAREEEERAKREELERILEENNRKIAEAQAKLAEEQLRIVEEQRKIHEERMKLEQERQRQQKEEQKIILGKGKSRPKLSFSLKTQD
Sequence of UniProt Q9BTE6 (Q9BTE6 whole entry): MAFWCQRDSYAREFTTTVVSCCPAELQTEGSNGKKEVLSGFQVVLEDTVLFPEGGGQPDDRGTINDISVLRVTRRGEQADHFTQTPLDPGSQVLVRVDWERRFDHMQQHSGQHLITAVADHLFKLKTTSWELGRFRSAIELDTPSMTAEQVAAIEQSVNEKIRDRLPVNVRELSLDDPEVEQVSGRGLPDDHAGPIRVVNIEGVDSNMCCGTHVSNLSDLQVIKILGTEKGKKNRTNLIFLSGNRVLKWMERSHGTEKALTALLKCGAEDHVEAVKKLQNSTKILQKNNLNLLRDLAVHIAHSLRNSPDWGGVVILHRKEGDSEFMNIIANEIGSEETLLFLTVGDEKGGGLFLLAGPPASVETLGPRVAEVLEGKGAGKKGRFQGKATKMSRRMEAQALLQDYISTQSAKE
Sequence of UniProt Q9BTL3 (Q9BTL3 whole entry): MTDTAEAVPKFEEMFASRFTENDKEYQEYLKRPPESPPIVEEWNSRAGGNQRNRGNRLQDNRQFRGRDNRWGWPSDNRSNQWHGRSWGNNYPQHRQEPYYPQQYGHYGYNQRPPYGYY

Target	NP40-soluble protein abundance (concentration: 1mM)	NP40-soluble protein abundance (concentration: 2mM)	NP40-soluble protein abundance (concentration: 4mM)	NP40-soluble protein abundance (concentration: 6mM)	NP40-soluble protein abundance (concentration: 8mM)	NP40-soluble protein abundance (concentration: 10mM)
TDP1 (UniProt Q9NUW8)	1.02 ± 0.032	1.02 ± 0.046	0.983 ± 0.063	1 ± 0.069	0.985 ± 0.049	1.01 ± 0.062
UniProt Q92833|Q92833-2	1.33 ± 0.27	1.32 ± 0.34	1.48 ± 0.51	1.49 ± 0.48	1.59 ± 0.63	1.76 ± 0.69
ARMC1 (UniProt Q9NVT9)	0.913 ± 0.046	0.946 ± 0.018	0.876 ± 0.024	0.866 ± 0.063	0.881 ± 0.035	0.908 ± 0.029
UniProt Q96NT0|B8ZZ99	0.832 ± 0.11	0.87 ± 0.12	0.886 ± 0.061	0.84 ± 0.16	0.863 ± 0.11	0.849 ± 0.16
UniProt Q96AT9|Q96AT9-2	1.06 ± 0.092	1.07 ± 0.047	1.06 ± 0.075	1.05 ± 0.073	0.991 ± 0.064	0.993 ± 0.048
LUC7L (UniProt Q9NQ29)	2.7 ± 0.14	2.9 ± 0.11	2.86 ± 0.17	3.28 ± 0.17	2.93 ± 0.17	3.11 ± 0.15
TGS1 (UniProt Q96RS0)	0.969 ± 0.087	0.995 ± 0.067	1.03 ± 0.035	1.05 ± 0.054	1.03 ± 0.069	1.1 ± 0.026
UniProt Q9BXI6|Q9BXI6-2	0.935 ± 0.035	0.917 ± 0.032	0.927 ± 0.031	0.941 ± 0.038	0.895 ± 0.025	0.925 ± 0.045
MRPL17 (UniProt Q9NRX2)	1.08 ± 0.13	0.934 ± 0.14	0.939 ± 0.14	0.916 ± 0.33	0.93 ± 0.21	0.822 ± 0.18
UniProt Q9UBF8-2	0.962 ± 0.044	0.961 ± 0.065	0.9581 ± 0.0056	0.938 ± 0.011	0.9049 ± 0.007	0.928 ± 0.026
FUT8 (UniProt Q9BYC5)	1 ± 0.035	0.987 ± 0.052	1.02 ± 0.025	0.9889 ± 0.0069	1.04 ± 0.045	1.01 ± 0.039
RPRD1B (UniProt Q9NQG5)	0.969 ± 0.12	0.943 ± 0.039	0.971 ± 0.049	0.993 ± 0.089	1.02 ± 0.034	0.854 ± 0.15
UniProt Q9NYK6|Q9NYK6-3	1.09 ± 0.13	1.02 ± 0.026	1.04 ± 0.011	1.05 ± 0.089	0.99 ± 0.066	1.05 ± 0.026
UniProt Q9NUL3-3|Q9NUL3-8|A0A0A0MTD1|E7EPX0|E7EVJ4|F8VPI7|A0A0A0MTC5|E9PH62|Q9NUL3|Q9NUL3-2	0.971 ± 0.048	1.11 ± 0.13	1.02 ± 0.057	1.11 ± 0.15	1.16 ± 0.099	1.3 ± 0.11
DDX21 (UniProt Q9NR30)	1.29 ± 0.046	1.42 ± 0.042	1.65 ± 0.098	2.04 ± 0.17	2.53 ± 0.21	3.17 ± 0.13
UniProt Q99653	0.961 ± 0.041	0.989 ± 0.011	0.983 ± 0.029	0.965 ± 0.054	0.961 ± 0.059	0.931 ± 0.037
UniProt Q9BTE6|Q9BTE6-3	0.947 ± 0.046	0.965 ± 0.018	0.932 ± 0.015	0.964 ± 0.067	0.928 ± 0.036	0.958 ± 0.025
UniProt Q9BTT6	0.931 ± 0.073	0.916 ± 0.081	0.945 ± 0.049	0.967 ± 0.092	0.961 ± 0.092	0.922 ± 0.045
ZNF512B (UniProt Q96KM6)	1.01 ± 0.04	1.05 ± 0.02	1.07 ± 0.024	1.12 ± 0.044	1.08 ± 0.03	1.08 ± 0.043
ITPKC (UniProt Q96DU7)	0.986 ± 0.048	0.971 ± 0.041	1.0284 ± 0.00016	0.857 ± 0.11	0.886 ± 0.026	0.883 ± 0.019

Target	NP40-soluble protein abundance (concentration: 1mM)	NP40-soluble protein abundance (concentration: 2mM)	NP40-soluble protein abundance (concentration: 4mM)	NP40-soluble protein abundance (concentration: 6mM)	NP40-soluble protein abundance (concentration: 8mM)	NP40-soluble protein abundance (concentration: 10mM)
UniProt Q9NVI7-2	1.54 ± 0.05	1.64 ± 0.086	1.8 ± 0.086	1.89 ± 0.29	2.2 ± 0.2	2.35 ± 0.26
UniProt Q9HDC9	1.03 ± 0.13	1 ± 0.11	0.936 ± 0.039	0.903 ± 0.13	0.953 ± 0.06	0.953 ± 0.079
UniProt Q9BSW2-2	0.967 ± 0.041	1.01 ± 0.034	1.02 ± 0.02	1.01 ± 0.018	0.972 ± 0.0098	0.988 ± 0.04
UniProt Q9NNW7|Q9NNW7-2	1.01 ± 0.04	0.942 ± 0.011	0.983 ± 0.067	0.951 ± 0.02	0.949 ± 0.057	0.958 ± 0.1
UniProt Q9HC36	1.11 ± 0.06	1.29 ± 0.068	1.57 ± 0.13	1.8 ± 0.21	2.03 ± 0.2	2.37 ± 0.32
UniProt Q9BS26	0.982 ± 0.043	0.956 ± 0.035	0.943 ± 0.057	0.945 ± 0.067	0.952 ± 0.06	0.941 ± 0.054
UniProt Q9BRQ0|Q5T171	0.931 ± 0.11	0.887 ± 0.18	0.898 ± 0.15	0.944 ± 0.19	0.865 ± 0.15	0.909 ± 0.29
UniProt Q9H974|Q9H974-4	1.03 ± 0.044	1 ± 0.035	1 ± 0.029	0.996 ± 0.044	1.02 ± 0.016	0.991 ± 0.025
EIF2AK4 (UniProt Q9P2K8)	1.04 ± 0.096	1.02 ± 0.078	1.02 ± 0.071	0.967 ± 0.073	1.03 ± 0.056	1.03 ± 0.082
UniProt Q9UG63|Q9UG63-2	1.09 ± 0.033	1.15 ± 0.039	1.42 ± 0.019	1.67 ± 0.095	2.16 ± 0.093	2.59 ± 0.25
SACS (UniProt Q9NZJ4)	1.09 ± 0.08	1.04 ± 0.072	1.08 ± 0.056	0.991 ± 0.075	1.102 ± 0.01	1.05 ± 0.042
COG8 (UniProt Q96MW5)	0.938 ± 0.057	0.917 ± 0.029	0.937 ± 0.048	0.898 ± 0.068	0.902 ± 0.06	0.975 ± 0.054
QTRT1 (UniProt Q9BXR0)	1.01 ± 0.12	0.995 ± 0.091	1.02 ± 0.049	0.925 ± 0.14	0.994 ± 0.049	0.985 ± 0.051
UniProt Q92576|Q92576-2	1.05 ± 0.052	1.07 ± 0.056	1.12 ± 0.051	1.22 ± 0.11	1.2 ± 0.048	1.24 ± 0.073
VPS37B (UniProt Q9H9H4)	0.992 ± 0.11	0.958 ± 0.12	0.967 ± 0.057	0.983 ± 0.12	0.946 ± 0.073	0.887 ± 0.13
PNKP (UniProt Q96T60)	1.04 ± 0.02	1.0346 ± 0.00031	1.03 ± 0.022	1.05 ± 0.023	1.11 ± 0.036	1.157 ± 0.011
ZNF48 (UniProt Q96MX3)	1.11 ± 0.069	1.13 ± 0.034	1.21 ± 0.077	1.31 ± 0.15	1.34 ± 0.12	1.4 ± 0.12
UniProt Q96JM3	1.02 ± 0.043	1.02 ± 0.042	1.03 ± 0.048	1.12 ± 0.037	1.1 ± 0.039	1.12 ± 0.025
UniProt Q9UEY8|Q9UEY8-2	1.01 ± 0.019	1.02 ± 0.018	1.01 ± 0.014	1.02 ± 0.035	0.99 ± 0.023	1.004 ± 0.0086
UniProt Q9UBK8|Q9UBK8-2	0.946 ± 0.042	1.01 ± 0.066	0.941 ± 0.058	0.97 ± 0.068	0.973 ± 0.028	0.978 ± 0.08

Target	NP40-soluble protein abundance (concentration: 1mM)	NP40-soluble protein abundance (concentration: 2mM)	NP40-soluble protein abundance (concentration: 4mM)	NP40-soluble protein abundance (concentration: 6mM)	NP40-soluble protein abundance (concentration: 8mM)	NP40-soluble protein abundance (concentration: 10mM)
DHRS4 (UniProt Q9BTZ2)	0.9895 ± 0.0086	0.987 ± 0.019	0.989 ± 0.043	0.956 ± 0.028	0.968 ± 0.035	0.988 ± 0.018
UniProt Q9H6W3	1.2 ± 0.019	1.25 ± 0.029	1.31 ± 0.063	1.46 ± 0.1	1.54 ± 0.11	1.73 ± 0.093
PUS7 (UniProt Q96PZ0)	0.969 ± 0.059	0.974 ± 0.057	0.967 ± 0.034	0.941 ± 0.076	0.963 ± 0.03	0.968 ± 0.036
UniProt Q96LT9|Q96LT9-2	1.31 ± 0.027	1.46 ± 0.034	1.75 ± 0.15	1.95 ± 0.12	1.78 ± 0.02	2.06 ± 0.096
DPCD (UniProt Q9BVM2)	0.965 ± 0.024	1.02 ± 0.045	0.969 ± 0.01	0.933 ± 0.048	0.929 ± 0.069	1.01 ± 0.087
UniProt Q9NY12|Q9NY12-2	1.11 ± 0.061	1.18 ± 0.084	1.29 ± 0.067	1.41 ± 0.16	1.72 ± 0.15	1.93 ± 0.32
DNAJC9 (UniProt Q8WXX5)	1.04 ± 0.024	1.13 ± 0.012	1.34 ± 0.04	1.55 ± 0.057	1.73 ± 0.12	1.76 ± 0.1
ARGLU1 (UniProt Q9NWB6)	1.72 ± 0.14	1.86 ± 0.18	2.03 ± 0.26	2.27 ± 0.22	2.33 ± 0.28	2.44 ± 0.27
TBRG4 (UniProt Q969Z0)	0.981 ± 0.047	0.957 ± 0.015	0.928 ± 0.026	0.962 ± 0.069	0.955 ± 0.022	0.948 ± 0.015
RABEP2 (UniProt Q9H5N1)	0.967 ± 0.062	0.941 ± 0.036	0.929 ± 0.035	0.956 ± 0.046	0.905 ± 0.011	0.901 ± 0.039
DSCC1 (UniProt Q9BVC3)	1.04 ± 0.038	1.06 ± 0.011	1.03 ± 0.018	1.01 ± 0.021	1.077 ± 0.0062	1.05 ± 0.037
UniProt Q9GZP9|I3L1T3	0.935 ± 0.091	0.903 ± 0.083	0.946 ± 0.13	0.887 ± 0.12	0.944 ± 0.068	0.916 ± 0.11
SRPK1 (UniProt Q96SB4)	1.31 ± 0.091	1.39 ± 0.079	1.5 ± 0.099	1.63 ± 0.12	1.67 ± 0.083	1.74 ± 0.11
UniProt Q9H0S4|Q9H0S4-2	1.18 ± 0.12	1.23 ± 0.072	1.44 ± 0.03	1.5 ± 0.09	1.79 ± 0.073	1.99 ± 0.11
UniProt Q96GM8|Q96GM8-2	1.06 ± 0.095	1.22 ± 0.14	1.35 ± 0.12	1.38 ± 0.12	1.53 ± 0.13	1.82 ± 0.32
BIRC6 (UniProt Q9NR09)	1.05 ± 0.029	1.01 ± 0.058	0.992 ± 0.031	0.99 ± 0.12	0.999 ± 0.083	0.994 ± 0.088
SENP8 (UniProt Q96LD8)	0.97 ± 0.057	0.942 ± 0.032	0.943 ± 0.014	0.922 ± 0.035	0.911 ± 0.024	0.932 ± 0.023
UniProt Q92804|Q92804-2	1.05 ± 0.14	1.07 ± 0.15	1.24 ± 0.2	1.5 ± 0.29	1.59 ± 0.21	2.05 ± 0.3
UniProt Q9BTL3	0.928 ± 0.13	0.882 ± 0.066	0.95 ± 0.059	1 ± 0.11	0.888 ± 0.028	0.869 ± 0.059
UniProt Q9NQW7-3	1.01 ± 0.044	0.994 ± 0.029	0.968 ± 0.044	0.976 ± 0.052	0.991 ± 0.043	0.966 ± 0.036
